Screening results (PubChem BioAssay)
NPC1 prom act: activators of NPC1 promoter | Huh7 NPC1 promoter luciferase reporter, 24 h | Potency, µM (top dose mostly 9.22 µM), for the others: at the top dose activation, actives largely listed as activators | actives 2.4% (n = 320,000) | AID 485313; note: % of control where 0% means no effect; nearly all actives have a fitted effect of over 60% in size
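Stably transfected Huh7 (NPC1 promoter→luciferase), 1500 cells/well in Opti-MEM + 10% FBS, 2 h settle, then compound 24 h at 37 °C. Luminescence after 10 min with Amplite reagent.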
Luc counter: counter-screen: inhibitors of Kinase-Glo firefly luciferase. Q27757. Kinase-Glo luciferase, ATP luminescence, 8 min. Potency, µM (series often up to 38.3 µM), without a hit: at the highest dose activity change, negative = inhibition, most hits filed as inhibitors. actives 0.28% (n = 200,000). AID 1379; note: % is set by controls: 0 for no effect and ±100 for the full control effect; nearly all actives have a fitted effect of over 60% in size
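Substrate mix (final 50 mM imidazole pH 7.2, 50 mM KCl, 7 mM MgCl2, 10 uM ATP, 0.01% Tween 20, 0.05% BSA) plus pin-tool compound, then Kinase-Glo detection mix; 8 min ambient, luminescence read.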
Rab9 promoter act: activators of Rab9 promoter | Huh7 Rab9 promoter-luciferase reporter, luminescence, 24 h | Potency, µM (top dose mostly 9.22 µM), without a hit: top-dose activation, negative = inhibition, usual class: activators | actives 2.8% (n = 320,000) | AID 485297; note: % of control where 0% means no effect; nearly all actives have a fitted effect of over 60% in size
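Steps: seed 1500 Huh7 Rab9-luc cells per well, rest 2 h at 37 °C; add compound in DMSO; incubate 24 h; add luciferase reagent, 10 min ambient; read luminescence.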
FLuc modulator: counter-screen for miR-21 project: firefly luciferase inhibitors or activators. Potency, µM (series often up to 57.5 µM), for the others: at the highest dose activity change, negative = inhibition, hits mostly inhibitors. AID 588342. purified FLuc, Km substrates, luminescence inhibition. actives 6.9% (n = 360,000). P08659;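 note: plate controls were vehicle for no effect and reference inhibitor for full effect; nearly all actives have a fitted effect of over 55% in size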
Target sequence (P08659 whole entry, looked up): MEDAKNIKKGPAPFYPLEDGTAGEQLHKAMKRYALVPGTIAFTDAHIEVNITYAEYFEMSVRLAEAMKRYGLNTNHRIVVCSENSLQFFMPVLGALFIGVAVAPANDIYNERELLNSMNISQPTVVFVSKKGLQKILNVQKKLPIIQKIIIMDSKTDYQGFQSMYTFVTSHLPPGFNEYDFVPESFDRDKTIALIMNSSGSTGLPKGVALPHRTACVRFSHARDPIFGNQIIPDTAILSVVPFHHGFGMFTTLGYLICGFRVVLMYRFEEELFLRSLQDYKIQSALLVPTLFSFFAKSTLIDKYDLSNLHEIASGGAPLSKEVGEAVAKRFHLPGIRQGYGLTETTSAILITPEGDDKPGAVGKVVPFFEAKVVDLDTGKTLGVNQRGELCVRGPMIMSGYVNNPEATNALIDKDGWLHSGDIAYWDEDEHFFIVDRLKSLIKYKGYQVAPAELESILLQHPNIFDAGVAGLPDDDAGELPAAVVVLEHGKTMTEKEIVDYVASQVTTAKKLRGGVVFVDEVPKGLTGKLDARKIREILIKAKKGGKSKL
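Biochemical qHTS of compounds, final roughly 60 µM downward over six points, against 10 nM purified firefly luciferase using Km concentrations of substrates (10 uM D-luciferin, 10 uM ATP) in Tris acetate pH 7.5 buffer; luminescence output.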
ELG1 genotoxic: induces genotoxicity in HEK293T cells with luciferase-tagged ELG1; actives 1.3% (n = 330,000); Potency, µM (doses to about 46 µM), for the others: at the highest dose activity change, positive = activation, hits mostly activators; HEK293T ELG1-luciferase reporter, luminescence, 16 h; note: % of control where 0% means no effect; nearly all actives have a fitted effect of over 60% in size
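Quantitative HTS format in 1536-well plates. HEK293T ELG1-luciferase reporter cells receive test compound and are incubated 16 hr at 37 °C, 5% CO2; ONE-Glo added, 30 min room temperature, then luminescence read.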
SMN2 splice enh: SMN2 splice variant enhancement; HEK293 SMN2-luciferase splicing reporter, luminescence, 30-36 h; Potency, µM (titrated, usually from 46.1 µM), for the others: top-dose activity change, positive = activation, usual class: activators; actives 2.8% (n = 210,000); AID 1458; note: % of control where 0% means no effect; nearly all actives have a fitted effect of over 55% in size
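HEK293 cells carry an SMN2 […]–luciferase reporter in which exon 7 inclusion puts luciferase in frame. Cells were plated 10-12 h before compound addition, then incubated 30-36 h at 37C. ONE-Glo luminescence was read; sodium butyrate at 4.5 mM final served as control.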
* = called active by the depositor; ? = inconclusive; . = not tested or not shown; [ ] = remark or other dose. This is a sample that favours compounds with a hit; in the whole collection about 7.5% have one here. Calls come from the whole dose curve; as a rule, active = well fitted curve in the direction sought with a large enough effect; inconclusive = small, poorly fitted or top-dose-only effect, or another doubt; inactive = no such curve, though single readings can be large; an effect the other way counts as inactive or inconclusive. Potency is the fitted concentration of half-maximal effect.

SMILES	NPC1 prom act	Luc counter	Rab9 promoter act	FLuc modulator	ELG1 genotoxic	SMN2 splice enh
CCn1c(Cc2ccc(OC)cc2)nc2ccccc21	1%	.	-1%	4%	-7%	.
CCOc1ccc(/C=C/C(=O)CCC(=O)O)cc1	?	-2%	0.71µM*	1.1µM*	?	.
Cn1c(=N)n(CC(=O)c2ccc(Cl)c(Cl)c2)c2ccccc21	?	.	?	0.38µM*	?	.
Cc1cccc(N(C)C(=O)Cc2c(C(=O)O)[nH]c3ccccc23)c1	.	.	.	-13%	.	8%
Cn1cccc1-c1cc2n(n1)CCC(=O)N2CCCC(=O)NCc1cccc(Cl)c1	.	.	.	6%	.	.
CC(=O)c1cccc(NC(=O)c2cnn(-c3cccc(C)c3)c2-n2cccc2)c1	.	.	.	0%	.	.
Cc1onc(NC(=O)c2ccc(Cl)cc2Cl)c1Br	?	-2%	3.2µM*	?	?	.
O=C(c1cc(-c2cccc(Cl)c2)on1)N1CCCCC1	.	.	.	21µM*	.	10%
COc1ccc2oc(C(=O)Nc3ccccn3)c(C)c2c1	?	.	4µM*	0.6µM*	?	.
COc1ccc(/C=C2\Oc3cc(OCC(=O)N4CCC[C@H]4CO)ccc3C2=O)c(OC)c1	-4%	.	2%	13µM*	4%	.
COc1cc(Cl)c(C)cc1NC(=O)CN1c2ccccc2S(=O)(=O)c2ccccc21	.	.	.	-8%	.	.
COc1cc(OC)c(OC)cc1/C=C1\CCC(C2CCCC2)C1=O (stereo unspecified)	-2%	2%	1%	-13%	-14%	-24%
Cc1cccc(OCC(=O)O/N=C(\N)c2ccccn2)c1	27%	-4%	14%	17µM*	?	?
COc1cccc2cc(C(=O)NCc3ccccn3)c(=O)oc12	?	-1%	?	11µM*	?	1%
COc1ccc(/C=C2/C(=O)N(c3ccccc3)N=C2C)cc1Br	-7%	.	-4%	13µM*	16%	.
Cc1ccc(OC(=O)c2cccnc2)cc1	1%	0%	-8%	?	10%	1%
CSc1ccc(CCNC(=O)c2ccc3c(c2)nc2n3CCCCC2)cc1	.	.	.	24µM*	.	.
CCOC(=O)Cc1csc(NC(=O)COc2ccccc2OCC)n1	1%	-5%	6%	-3%	1%	-5%
COCCn1c(C)cc(C(=O)COC(=O)c2ccc(Cl)c(S(N)(=O)=O)c2)c1C	0.5µM*	.	0.5µM*	0.76µM*	0.58µM*	.
COc1ccccc1-c1cc(C(=O)NCc2ccc(F)cc2)no1	-1%	2%	0%	?	-1%	-10%
O=c1oc2ccccc2c(O)c1/C=N/c1ccccn1	-5%	?	2%	11µM*	-3%	-6%
N#Cc1c(NC(=O)c2ccc([N+](=O)[O-])o2)sc2c1CCC2	1.6µM*	.	1.6µM*	4.8µM*	?	.
Cc1cccc(OC(=O)c2cc(-c3ccc4c(c3)OCCO4)on2)c1C	.	.	.	5.4µM*	.	.
COc1ccc(Cl)cc1C(=O)Nc1cccnc1	0%	.	0%	-6%	1%	.
O=C(Cn1cc(SCc2cccc(Cl)c2)c2ccccc21)N1CCOCC1	21%	-30%	?	19µM*	9%	.
CC1(C)CC(NC(=O)c2sc3cc(Cl)ccc3c2Cl)CC(C)(C)N1	-5%	-1%	-6%	0%	7%	-30%
COc1cccc(/C=C2\CCc3ccccc3C2=O)c1	?	.	?	0.15µM*	2.6µM*	.
COc1ccccc1C(=O)Nc1cccc(C(=O)OCc2cc(=O)n3cc(C)sc3n2)c1	.	.	.	-13%	.	.
Cc1cccc(NC(=O)c2ccc(S(=O)(=O)N3CCC(C)CC3)cc2)n1	-6%	.	-8%	-4%	-18%	.
Cc1ccc2cc(CCNC(=O)c3ccco3)c(=O)[nH]c2c1	?	3%	2.5µM*	19µM*	18%	10µM*
